Results published in the supplement of paper PMC12632987.

T1: USP38, Q8NB14
T1 chain: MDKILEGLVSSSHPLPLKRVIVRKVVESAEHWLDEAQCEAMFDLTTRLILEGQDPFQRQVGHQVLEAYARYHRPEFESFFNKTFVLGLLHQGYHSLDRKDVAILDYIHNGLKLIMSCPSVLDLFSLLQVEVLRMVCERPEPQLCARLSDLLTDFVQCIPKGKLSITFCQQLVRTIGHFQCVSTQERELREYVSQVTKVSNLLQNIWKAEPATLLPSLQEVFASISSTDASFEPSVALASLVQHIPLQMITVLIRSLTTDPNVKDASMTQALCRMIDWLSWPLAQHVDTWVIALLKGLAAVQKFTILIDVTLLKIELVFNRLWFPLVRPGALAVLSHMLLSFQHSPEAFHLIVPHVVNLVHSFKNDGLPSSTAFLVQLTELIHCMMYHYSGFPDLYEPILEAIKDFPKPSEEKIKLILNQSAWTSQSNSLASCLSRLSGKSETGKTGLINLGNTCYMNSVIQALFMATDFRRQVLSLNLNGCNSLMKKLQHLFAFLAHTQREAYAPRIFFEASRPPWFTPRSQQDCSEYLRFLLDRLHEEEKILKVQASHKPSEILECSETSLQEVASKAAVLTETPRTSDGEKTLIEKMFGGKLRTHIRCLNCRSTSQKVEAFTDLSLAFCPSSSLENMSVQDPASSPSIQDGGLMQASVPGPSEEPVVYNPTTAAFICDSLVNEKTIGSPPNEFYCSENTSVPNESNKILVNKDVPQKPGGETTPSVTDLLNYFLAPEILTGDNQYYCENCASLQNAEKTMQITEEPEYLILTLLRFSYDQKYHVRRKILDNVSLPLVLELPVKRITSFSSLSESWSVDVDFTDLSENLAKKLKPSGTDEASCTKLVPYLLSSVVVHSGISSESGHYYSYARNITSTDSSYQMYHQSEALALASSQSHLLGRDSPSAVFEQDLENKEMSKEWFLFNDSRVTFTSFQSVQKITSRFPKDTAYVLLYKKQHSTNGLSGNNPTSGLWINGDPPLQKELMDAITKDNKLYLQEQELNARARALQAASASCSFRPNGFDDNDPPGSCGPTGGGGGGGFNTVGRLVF


Molecular target: T1, USP38, Q8NB14
Test: median log2 fold change of GCK-ALFA target abundance (FLAG IP / Myc IP barcode read proportion) (log2 ratio); each designed protein is fused to an ALFA-tag nanobody in HEK293 cells to bring the named protein to FLAG-tagged glucokinase (GCK); Myc marks an untargeted standard; higher = target protein stabilised (more abundant)
Conditions: target protein: 3xFLAG-MCP-GCK-ALFA reporter; HEK293 landing pad (RPLP)
In short: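 An ALFA-nanobody-fused binder library was recombined into HEK293 landing-pad cells and induced with 2 μg mL^−1 doxycycline. Cells were transfected with a plasmid expressing a FLAG-tagged target and a Myc-tagged standard. After 48 h, lysates underwent anti-FLAG and anti-Myc immunoprecipitation, and circular RNA barcodes were reverse transcribed, amplified and sequenced. Target abundance is the per-binder median log2 ratio of FLAG to Myc barcode read proportions. Barcodes needed ≥10^−7 proportion in both replicates, binders ≥3 barcodes per replicate, and a 10^−6 pseudocount was added; the two replicates were pooled.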

| Binder | median log2 fold change |
| --- | --- |
| usp_38_diff_out_3_65_532 (protein) KVEELLKKAEEKLEEAEKKIKELEKRVKEDPNITEEEVNEMLDEAADLIVEAGKYIREAKKLNPDEEQQERIKELEERLDEVIDLYVKAGEAGFLAVGER | -0.0854 |
| usp_38_diff_out_3_65_533 (protein) KVEELLKKAEEKLKEAEKKIRELEERVETDPSLTEEEVNAMLDEAADLIVEAGKYIREAKKLNPDEEQKKRIEELEKRLDEVIDLYVEAGERAFLAVGER | 0.0706 |
| usp_38_diff_out_3_65_534 (protein) EVEELLKEAQKKLKEARAIIEALRERVESDPTITIDEVNARLDEAADKIVEAGQYIREAKKLNPDEEQKKKIEELEKELDEVLDEYRETAEFAFLRVAER | -0.0616 |
| usp_38_diff_out_3_65_535 (protein) KIEELLKEAEKYLEEAEKLVEELRRRVESDPTLTIDELNARLDEAADLIVKAGQKIREAKKLNPDEEQKKKLKELEKRLDEVLKKYREAAEEGFLRVAER | -0.384 |
| usp_38_diff_out_3_65_536 (protein) EVEKLLEEAKKYLEEARKIVEELRREVEEDPTITIDEVNEKLDEAADKIVAAGQKIREAKKLNPDEEQKKQLEELEKELDEVLELYRETAEYAFLKVAER | -0.223 |
| usp_38_diff_out_3_65_537 (protein) EVEELLEEAERRLEEARELIEALRREVESDPSLTIDEVNARLDEAVDLLVEAGEAIRRARRLDPDPEQRERLEELERRLDEVLRLYRETAEFAFLTVAER | -0.264 |
| usp_38_diff_out_3_65_538 (protein) EVQKLLEEAQKLLDEATKIIDELKERVESDPTLTIDEVNEMLDKAADKIVAAGEKINEAKKLNPDEEQKKQIEELEKRLDEVIEKYREAAEYAFLRVAER | -0.281 |
| usp_38_diff_out_3_65_539 (protein) KVEELLERAQEHLEKAEELVEGLRERTATDPTLTIDEVVAMLDEAADHLVAAAQDIEEAKKLDPDEEQQERLEELQERLDRLIDEYERAGREAFLAVGER | -0.504 |
| usp_38_diff_out_3_65_540 (protein) EVQELLERAERHLEEAEEIIEELERRTETDPTLTIDEVVEMLDEAADHLVAASEDIKEAKKLNPDEEQKKRIEELEKRLDELIDRYVEAGERAFLAVGER | 0.111 |
| usp_38_diff_out_3_65_541 (protein) EIEKLLKEAKKYLEEAKKIIEELRERTRTDPTLTIEEVNEMLDKAADLLVKAGEYIEKAKKLNPDEKQKKEIEKLKKELEELLDEYVEAGEEAYLAVGER | -0.0269 |
| usp_38_diff_out_3_65_542 (protein) KVEELLKKAEEKLKEAREKIRELRERVETDPELTEEEIVEMLDEAADLLVEAGEYIREAKKLNPDEEAKKKIKELEKELEELIDEYVEAGERAFLAYGER | 0.499 |
| usp_38_diff_out_4_126_543 (protein) DREKAFDELAKEAEALMKEAKEYLEKAKEAMDKDPEKAKEYLDKAYEALGKLSKALREMRRIARDDPELRKRYKELLKKANELVSEFTKVAEELLLKLSE | -0.661 |
| usp_38_diff_out_4_126_544 (protein) SREAEFAALRAEAEAALAEAERLLAEARAELDKDPEKALELLDRAWDALGRAAALLREMRRIAADDPALRAELAALRARLDALIDEFTAAATEIYEKIAE | -0.215 |
| usp_38_diff_out_4_126_545 (protein) SREEEFKKLEKEAEKKIEEAKKLLEEALKELDKDPEKALELLDKAWDALGEAAKLLREMRRVAADDEELRKRYKELEEKLDKLIDEFTKAATYIFEKIAE | -0.694 |
| usp_38_diff_out_4_126_546 (protein) SRKEEFEKLKKEAEEKMKEAKKLLAEALAALDKDPEKALALLDKAWDALGEAAALLREMRRIAADDPELRKEVKKLEEELDELIDEFTEAATRIYLKIAE | -0.11 |
| usp_38_diff_out_4_126_547 (protein) GREKEFEKLKKEAEELLKKAKELLEKAKEALDKDPKKAQEYLDKALEYLGKLAKLLREMRRVAEGDPELQKEVKELQKKADELVDEYTKAAEEIYLALAE | 0.575 |

| Binder | median log2 fold change |
| --- | --- |
| usp_38_diff_out_4_126_548 (protein) SREEEFEKLKEEANKKMKEAKELLEKAKKLLDKDKEEALKYLDEAAEKLGEASKLLRKMREVAKGDEELRKEYKELLEKLNELVDEYTKVATEIYLALAE | 0.358 |
| usp_38_diff_out_4_126_549 (protein) DREKQAEELEKKLEEALKKAKEYLKKAKELLDKDKEETLKALDKSWEALGKASELLRELRRIAIDDPELRERYKKLLEEANKLVDEFTKAAEEIYLKLSE | -1.05 |
| usp_38_diff_out_4_126_550 (protein) SMKEELEKKLEEAKKLAEEALKAAARLVELAATDPSKVAEARAELDALIAAFTKAANEALKLARKDGKYKEEVTKEIDKLTDEVVEAEGKAVEAVAEALA | 0.0827 |
| usp_38_diff_out_4_12_551 (protein) SAEERRRKREEALERLRRLAEEATREAERLKKEVEEKKDEATLEEALKRANELITELSEATLEALELAENLEEVEEVLRLAEPAFDALAELRVKIEEARK | -0.341 |
| usp_38_diff_out_4_12_552 (protein) AEEERRKELEELLREMEELTEETVARMKELLKELKETKDEEVYEELLKLAEEALTRLAELTTRALELAETDEELEEILRRYSEAVDEIVALMQEARKAMK | -0.539 |
| usp_38_diff_out_4_12_553 (protein) AAEERQKALEKALAEMQKLHEETVKKLKELLEELKKTKKEEILKEAEKLANDALTKLAELTTKALELAETPEEQQAILDLYAQQVTEIVTLMQEAKEAMK | 0.201 |
| usp_38_diff_out_4_12_554 (protein) SAEERRRRFEEALREMERLHRETIEKLEELKEELKKTKDEKVLEEAEKLANEALSRLAELTTRALEEAENDEEVQEILDLYSRHVDEIVTLMNEMKKIMK | 0.0829 |
| usp_38_diff_out_4_12_555 (protein) SAEEEKEKLEKLKEELKKKSEELKELADKLLAEVKEKKDRATYKKAEEELNKKLTELAELTLETLEATDDDEELEEILKLTDETFTYVSEKAAEMREIMK | 0.0256 |
| usp_38_diff_out_4_12_556 (protein) SPEEEEEARERALRELEERSRRLREEAERLLARVKETRDEATYKEANERLNKGLTELAELTLRTLELTDDDEELERILRLTDETFRYVSEKAAEMRELMK | -0.146 |
| usp_38_diff_out_4_12_557 (protein) AEEEREREFKRKREELKRLSEETKERADKLLEEVKKKKDKATLKEATKKLNEDLTKLAELTLETLELAETDEEVQEILDLFDDTATYVSEKAAEMKEILK | -0.616 |
| usp_38_diff_out_4_12_558 (protein) SEEERKKKREEALKELKKLSEDAKATADKLLAEVKKKKDKATLKAANATLNDLLTKLAEKTLEALELAENDEELEEILKIYDDTATYITTKAAEMKAVLK | 0.037 |
| usp_38_diff_out_4_12_559 (protein) AEEEHKEALEKAKEELKKLSEETIKLAKELLEKVKKEKSRATLKEANEKLNKKITELAEATLKALELAETDEELQEILDLWDKTSTEISRLAKEMREILK | -0.371 |
| usp_38_diff_out_4_12_560 (protein) AEEEHKKKLEEAKKELEKLSEELKELADKKLEEVKEKKDKATLKEAEKEINEKITELAEKTLKALELAETDEDLQKILDLYDDTATYVSEKAAEMREILK | -0.0183 |
| usp_38_diff_out_4_12_561 (protein) SEEERKKIAEEALEEMEKKSKEVKEKAKKAKEEAIKTKDLAAFNKKMNELIKELTDLTLEKLEKLAEIGDDETIEEILRIAGETFKELSKLAKEVKEAAK | -0.892 |
| usp_38_diff_out_4_12_562 (protein) SMEEKEKKVKEALEEMKKLSEEAKEKAKKAAEEAKKTGNLAEFNKKMNELINKLTEKTLEVLEKLAELGDEESIEEVLKITSETFTYISQLAAEVKKAAA | -0.588 |
| usp_38_diff_out_4_99_564 (protein) MKEEMVKKVKELKKEAEELLKKAKEAFKLSHEERKKVAEELSKELDELAKELGKIYFEARDTGDKELIKAVNKEADEFVKAYNEAAKELNLLRHEVLEEE | -0.19 |
